According to PubChem BioAssay (Tox21):
Where “and” joins values, the source holds several entries; their conditions need not be identical. Identical values can stand only once. Results filed as inconclusive are left out. Calls of active or inactive are those of the source. Calls follow the shape of the dose curve; as a rule, active = well fitted cell-killing curve with a large enough effect in the repeat runs; inconclusive = weak or mixed curves, or effect the other way; inactive = no such curve, though single readings can be large or run the other way.

experiment: qHTS assay to identify small molecule antagonists of the sonic hedgehog signaling (Shh) pathway - cell viability counter screen (AID 1259367); conditions: NIH/3T3 Gli1-Luc viability, CellTiter-Fluor, 24 h; series mostly up to 92.4 µM; viability change, negative = cytotoxic: at the top concentration; also: nearly all actives have a fitted effect of over 55% in size
Text: National Center for Advancing Translational Sciences [NCATS]
NIH Chemical Genomics Center [NCGC]
U.S. Environmental Protection Agency [EPA]
National Institutes of Environmental Health Sciences [NIEHS]
National Toxicology Program [NTP]
U.S. Food and Drug Administration [FDA]
The sonic hedgehog (Shh) pathway is essential for normal embryonic development. Dysregulation of the Shh pathway can cause severe developmental defects in organs. Therefore chemicals that interfere with the pathway are potential developmental toxicants. A cell line designated 3T3Gli1-Luc (DMB/OARSA/CFSAN/FDA, Laurel, MD), a NIH/3T3 derived clone containing stably integrated Gli1-Luc reporter is used to detect chemical interference of the Shh pathway, by changes in the expression of the firefly Luc gene under the control of the Gli1 transcriptional response element. This cell line was used to screen Tox21 libraries for identifying and prioritizing the potential developmental toxicants that interfere Shh pathway. Conditioned medium-stimulated mode was used to screen for chemicals inhibiting Shh signaling. The cytotoxicity of the compounds was tested in parallel by measuring the cell viability using CellTiter-Fluor assay system (Promega, Madison, WI) in the same wells.
Tox21 Assay Protocol Summary:
3T3 Gli1-Luc cells were dispensed at 2,000 per well in 5uL of culture medium into white solid bottom 1536-well plates (Greiner Bio-One, Monroe, NC) using a Multidrop Combi (Thermo Scientific, Waltham, MA) dispenser. The assay plates were incubated at 37 C and 5% CO2 for 4hr, and then 23nL of compounds dissolved in DMSO and positive control were transferred using a Pintool station (Wako, San Diego, CA). The compound transfer was followed by the addition of 1ul conditioned medium or assay buffer using two separate tips of Flying Reagent Dispenser (FRD, Aurora Discovery, San Diego, CA). The assay plates were incubated at 37C and 5% CO2 for 24hr. For viability read, after 23hr of compound treatment, 1uL of CellTiter-Fluor reagent (Promega Corporation, Madison, WI) was added to each well of the assay plates using Flying Reagent Dispenser (FRD, Aurora Discovery, San Diego, CA) and incubated the assay plates at 37C for 1hr. The fluorescence signal was quantified using a ViewLux plate reader (Perkin Elmer, Shelton, CT).
% is scaled to controls: 0 for no effect and ±100 for the full control effect; potency is read from the fitted curve at half-maximal effect.

SMILES	viability change, negative = cytotoxic	Potency
Oc1cc(Cl)cc(Cl)c1Cl	-8.09% (inactive)	–
COC(C)=O	-2.92% (inactive)	–
CCCc1ccc(OCC(=O)N2CCN(C(=O)COc3ccc(CCC)cc3OC)CC2)c(OC)c1	-20.7% [at 42.5 µM] (inactive)	–
COc1cccc2c1C(=O)c1c(O)c3c(c(O)c1C2=O)C[C@@](O)(C(C)=O)C[C@@H]3O[C@H]1C[C@H](N)[C@H](O)[C@H](C)O1	–	1.09 µM (active) and 1.88 µM (active)
Nc1ccc(C(=O)O)c(O)c1	1.55% [at 42.5 µM] (inactive)	–
CC(C)(C)c1csc(-c2cc3cc(OCc4ccccc4CC(=O)O)ccc3o2)n1	-14.3% (inactive)	–
CCc1cccc(CC)c1NC(=O)CN(CC(=O)O)CC(=O)O	4.26% [at 42.5 µM] (inactive)	–
CN(C)CCN1CCN(c2cccc(Cl)c2)C1=O	0.202% [at 42.5 µM] (inactive)	–
CC(=O)[C@H]1CC[C@H]2[C@@H]3CCC4=CC(=O)CC[C@]4(C)[C@H]3CC[C@]12C	–	inactive
Cc1cc(C(C)(C)C)c(O)c(C)c1Cn1c(=O)n(Cc2c(C)cc(C(C)(C)C)c(O)c2C)c(=O)n(Cc2c(C)cc(C(C)(C)C)c(O)c2C)c1=O	2.58% (inactive)	–
CC(=O)CC(=O)Nc1ccc(S(=O)(=O)O)cc1	4.5% (inactive)	–
CCC(=O)C(=O)CC	-4.82% (inactive)	–
S=c1nccc[nH]1	1.66% (inactive)	–
COc1cc(S(=O)(=O)O)c(C)cc1N=Nc1c(O)ccc2cc(S(=O)(=O)O)ccc12	–	24.3 µM (active)
Cc1cccc2cccnc12	-1.83% (inactive)	–
C[Si](Cl)(c1ccccc1)c1ccccc1	-13.8% (inactive)	–
C=CC(C)(CCC=C(C)C)OC=O (stereo not given)	-0.202% (inactive)	–
CCCCCCOC(=O)C(C)CC (stereo not given)	1.97% (inactive)	–
O[C@@H]([C@H](O)[C@H](O)CBr)[C@H](O)CBr	4.32% (inactive)	–
CC(=O)Oc1cc2c(s1)CCN(C(C(=O)C1CC1)c1ccccc1F)C2 (stereo not given)	3.95% [at 42.5 µM] (inactive)	–

SMILES	viability change, negative = cytotoxic	Potency
COc1cc2nc(N3CCN(C(=O)c4ccco4)CC3)nc(N)c2cc1OC	-24.8% [at 19 µM] (inactive)	–
C=CCn1c(=O)n(CC=C)c(=O)n(CC=C)c1=O	-2.86% (inactive)	–
Nc1ccc(Oc2ccc(Cl)cc2)cc1	-8.77% (inactive)	–
CCc1oc2ccccc2c1C(=O)c1cc(I)c(O)c(I)c1	-1.38% [at 42.5 µM] (inactive)	–
NC[C@H]1O[C@H](O[C@H]2[C@H](O[C@@H]3O[C@H](CO)[C@@H](O)[C@H]3O)C(O)[C@H](N)C[C@@H]2N)[C@H](N)[C@@H](O)[C@@H]1O (stereo not given in full)	-1.51% [at 8.39 µM] (inactive)	–
C[C@@H](O)[C@H](N)C(=O)O	3.97% [at 19 µM] (inactive)	–
CC/C=C\CCCCCO	-6.27% (inactive)	–
C=Cc1ccccc1C=C	-2.16% [at 240 µM] (inactive)	–
CC(C)NC[C@@H](O)COc1ccc(CC(N)=O)cc1	-0.816% [at 42.5 µM] (inactive)	–
C=CC(=O)OCCOC(=O)C=C	-1.12% (inactive)	–
Cc1ccc(C(C)C)cc2c(C)ccc1-2	0.702% [at 42.5 µM] (inactive)	–
CCN1C(=O)c2ccccc2C1Nc1ccc(OCCN2CCCCC2)cc1 (stereo not given)	-13.5% [at 42.5 µM] (inactive)	–
c1ccc(SSc2ccccc2)cc1	0.396% (inactive)	–
C#C[C@]1(OC(C)=O)CC[C@H]2[C@@H]3CCC4=C[C@@H](OC(C)=O)CC[C@@H]4[C@H]3CC[C@@]21C	4.01% [at 42.5 µM] (inactive)	–
O=C(O)c1ccc2cc(C(=O)O)ccc2c1	3.65% (inactive)	–
CC(C)(C)NSc1nc2ccccc2s1	13.5% (inactive)	–
Nc1nc2c(ncn2COCCO)c(=O)[nH]1	-1.95% [at 42.5 µM] (inactive)	–
CCOC(=O)NNc1ccc(N(CC)CC(C)O)nn1 (stereo not given)	4.24% [at 42.5 µM] (inactive)	–
CC(=O)OCC=C(C)C	0.683% [at 42.5 µM] (inactive)	–
C[C@H]1NCc2cc(-c3ccc4c(=O)c(C(=O)O)cn(C5CC5)c4c3OC(F)F)ccc21	-2.69% [at 19 µM] (inactive)	–
